Results: ChEMBL document CHEMBL3988442, “University of Dundee, Small-Polar-MMV Screening Library” (2021)
In all, about 48,000 compounds went through this assay and about 13,000 (27%) showed an effect of 50% or more. Some of the results follow.

tested on: Wolbachia pipientis; test: Anti-Wolbachia Cell-Based Screen; type: functional; set-up: scale not given: in the data most compounds retested in dose-response had high values; details: 5 µM

Row | SMILES | Percent Effect
1 | O=C(CN1CCN(CCO)CC1)NC(C1CC1)C1CC1 | -6.092%
2 | CC(=O)Nc1nc(CN2CCn3c(C)nnc3C2)cs1 | 106.6%
3 | CC(=O)N1CCN(C(=O)c2snnc2C)[C@H]2CS(=O)(=O)C[C@H]21 | -13.7%
4 | CCc1cnc(CN(C(C)=O)C2CCN(CCS(C)(=O)=O)C2)o1 (stereo unspecified) | -15.83%
5 | CCc1c(C(=O)N2CC(C)OC(C)(C)C2)cnn1-c1ccccn1 (stereo unspecified) | -9.37%
6 | CC(C)N1CCC(NC(=O)NCCC(=O)NCc2ccccc2)C1 (stereo unspecified) | -0.958%
7 | Cc1cc(C)n(CC2CCCCN2CCCS(=O)(=O)N(C)C)n1 (stereo unspecified) | 4.04%
8 | CCCc1n[nH]c(C2CN(CCn3cccn3)CCO2)n1 (stereo unspecified) | -0.7272%
9 | Oc1ccccc1N1CCN(c2ncnc3sc4c(c23)CCNC4)CC1 | -35.6%
10 | CCOc1ncccc1CNC(=O)N1CCCC1c1ccncc1 (stereo unspecified) | 0.3129%
11 | CCCn1nc(C(=O)N(C)Cc2cnn(C)c2)ccc1=O | 125%
12 | CCOC(=O)C1(CCOC)CCN(Cc2nccn2CC)CC1 | -7.374%
13 | COC[C@@]12CC[C@@H](N3CCOCC3)C[C@H]1CCN(c1ncccc1C)C2 | -3.262%
14 | CCc1nc(C2CCCN2C(=O)CCc2c(C)noc2Cl)no1 (stereo unspecified) | 102.7%
15 | CCCc1nnc(N[C@H](C)c2ccc(OC)cc2)o1 | -12.73%
16 | CC(C)N(C)C(=O)c1ccc(Cl)c(NC(=O)C2CCC2)c1 | 2.877%
17 | COc1ccc(Cl)cc1CN(C)CC(=O)/N=c1\cc[nH]n1C(C)C1CC1 (stereo unspecified) | -13.95%
18 | CC(NC(=O)NCCCO)c1ccc(-c2ccncc2)cc1 (stereo unspecified) | 6.546%
19 | CC(C)c1nc(C2CCCN2c2cnc3cc(F)c(F)cc3n2)no1 (stereo unspecified) | 4.6%
20 | CC(C)Cn1ncc2cc(C(=O)N(C)Cc3cccc(O)c3)cnc21 | -1.61%
21 | Cc1cccc(C(=O)N2CCC(Cc3cnc4[nH]ccc4c3)CC2)n1 | -6.998%
22 | CCN1CCC2(CCN(c3ncccn3)CC2)C1=O.O=C(O)C(F)(F)F | 93.98%

Row | SMILES | Percent Effect
23 | O=C(NCCCC(=O)N1Cc2ccccc2C1)NCc1nccs1 | -8.527%
24 | COc1c(C2CCCN2c2ncnc3ccsc23)c(C)nn1C (stereo unspecified) | 5.005%
25 | Cn1ccnc1C1CCCN(C(=O)c2ccc3nccnc3c2)C1 (stereo unspecified) | 95.06%
26 | CN1CCCC1c1ccc(C(=O)N2CCc3ccccc3C2)s1 (stereo unspecified) | 10.54%
27 | N#Cc1ccccc1C(=O)NCCC1CN(Cc2ccco2)CCO1 (stereo unspecified) | 86.72%
28 | CCc1ccc(C2CC(=O)Nc3c2c(=O)n(C)c2ncnn32)cc1 (stereo unspecified) | 109.5%
29 | Cc1ccc(C(=O)Nc2ccc(N3CCCC3)cn2)cc1C | -19.47%
30 | CC(C)(C)C(Cn1cccn1)NC(=O)c1ccco1 (stereo unspecified) | 126.5%
31 | N[C@@H](C(=O)N1CCN(c2ccccc2Cl)C(=O)C1)c1ccccc1 | 1.545%
32 | COc1c(CNC2CCOc3c(F)cccc32)c(C)nn1C (stereo unspecified) | -5.109%
33 | O=C(NCCN1CCCCCC1=O)c1ccn(-c2ccc(F)cc2)n1 | 0.8221%
34 | Cc1ccsc1CNC1CCCc2c1cnn2C.Cl (stereo unspecified) | -3.429%
35 | Cc1nc(C2CCCN(C(=O)c3scnc3C)C2)no1 (stereo unspecified) | -0.5479%
36 | O=C(C1CC1)N1CCC2(CC1)CNCc1ccccc12 | 1.154%
37 | CN(C)c1ccc2c(c1)CN(C(=O)c1c[nH]cn1)C2c1cnco1 (stereo unspecified) | 3.646%
38 | COC(=O)c1cc2n(n1)CCCN(C(=O)Cc1c[nH]c3ccccc13)C2 | -8.312%
39 | Cc1csc(CN2C[C@@H]3COC[C@]3(C(=O)NCc3ccco3)C2)n1 | -36.74%
40 | COc1ccc(N(Cc2ccco2)C(=O)C2CCOC2)cc1F (stereo unspecified) | -6.319%
41 | O=S(=O)(NC1CCC2(CC1)OCCO2)c1cccc(Br)c1 | -35.45%
42 | Cc1cc(N2CCC(O)(CN(C)C(=O)CCCN)C2)c2cnccc2n1 (stereo unspecified) | 106%
43 | CCOCC(=O)N1CCC(Oc2ccc(Cl)cn2)CC1 | -5.53%
44 | O=C(CCNS(=O)(=O)c1cccnc1)N1CCOC(c2ccccc2)C1 (stereo unspecified) | -17.46%

Row | SMILES | Percent Effect
45 | Cc1nn2c(N3CCC(C#N)CC3)cc(-c3ccccc3)nc2c1C | -8.665%
46 | COc1ncc(C2CC(=O)NCc3nc4ccccn4c32)cn1 (stereo unspecified) | 2.979%
47 | Cc1cc(C)n(CC2CCCN2C(=O)Cc2cn3ccccc3n2)n1 (stereo unspecified) | 13.26%
48 | CCS(=O)(=O)NCC1OCCc2cn(CC3CCOCC3)nc21 (stereo unspecified) | -7.17%
49 | NC(=O)Cc1csc(NC(=O)C2CSCCC(=O)N2)n1 (stereo unspecified) | 2.989%
50 | CNC(=O)CN1CCOCC2(CCCN(Cc3ccsc3)C2)C1.O=C(O)C(F)(F)F.O=C(O)C(F)(F)F (stereo unspecified) | 99.42%
51 | CN(C(=O)c1ccccc1F)[C@@H]1CC[C@@H](O)[C@@H]1O | 107.7%
52 | COc1ccc(S(=O)(=O)NCCCc2ccc(N(C)C)cc2)cc1F | 8.354%
53 | Cn1ccnc1CN1CCC(c2ccnc(-c3cccc(O)c3)c2)C1 (stereo unspecified) | 8.376%
54 | COCCN1C2(CCN(CC3CC3)C2)c2ccccc2S1(=O)=O.O=C(O)C(F)(F)F (stereo unspecified) | 102.4%
55 | Fc1ccccc1CC1CCN(Cc2cscn2)CC1 | 12.39%
56 | O=C(C1CC(F)(F)C1)N1C[C@@H]2CN(Cc3ccsc3)CCO[C@@H]2C1.O=C(O)C(F)(F)F | 8.794%
57 | CCN1CCOC(CNCc2ccccc2OCc2ccccn2)C1 (stereo unspecified) | 9.704%
58 | COc1ccc(CN2CC[C@@H](O)[C@@H]2Cc2ccccc2)cc1.O=C(O)C(F)(F)F | 17.99%
59 | O=C1NCCCCC1Sc1nnc(-c2cccnc2)n1C1CC1 (stereo unspecified) | -7.436%
60 | COc1ccc(C(=O)NCC(C)(O)CCc2ccccc2)cc1 (stereo unspecified) | -2.442%
61 | CCc1nnc2n1CCN(C(=O)c1cc3cc(F)ccc3[nH]1)C2 | 1.688%
62 | O=C(c1cccs1)N1CC(Oc2ccccc2Cl)C1 | 11.34%
63 | O=C(NC1(c2cccc(F)c2)CCOCC1)c1cc[nH]n1 | -5.45%
64 | CSc1ccc(CNC2CCN(CCc3ccncc3)CC2)cc1 | -23.46%
65 | Cc1nc(CN2CCCC(Cn3cncn3)C2)no1 (stereo unspecified) | 79.74%
66 | O=C(Cc1ccncc1)N1CCC2(CC1)CC(c1ccccc1)CO2.O=C(O)C(F)(F)F (stereo unspecified) | 104.1%

Row | SMILES | Percent Effect
67 | OCC1CCN(c2ccc(NCc3ccsc3)nc2)CC1 | -9.25%
68 | C[C@H](NC(=O)OC(C)(C)C)c1nnc(S(=O)(=O)Cc2cccc(F)c2)o1 | 143.7%
69 | Cc1nn(C)c(Cl)c1C1CCCN1C(=O)c1nccnc1N (stereo unspecified) | -5.243%
70 | CC(=O)N1CCCN(C(=O)Cc2c(C)nc(C)[nH]c2=O)CC1 | -4.556%
71 | CCN1CCN(c2ccc(CNC(=O)c3ccc(Cl)o3)cn2)CC1 | 4.733%
72 | CO[C@@H]1CC[C@@H](NC(=O)c2ccc(OCCN3CCCC3)cc2)[C@H]1O | 109.4%
73 | Cc1ccc(CN2CC[C@H]3C(=O)N(c4cccnc4)CCO[C@H]3C2)o1 | -2.706%
74 | CC(C)(O)c1cc(CC2(NCC3CCCCC3)COC2)no1 | -2.979%
75 | O=C(O)c1ccnc(SCC(F)(F)F)c1 | 103%
76 | CCN1CCC(NC(=O)Cn2cc(C)c3ccccc32)CC1 | -38.76%
77 | CCN(CC)[C@@H]1CN(Cc2ccc(C)o2)[C@@H]2CCCO[C@H]12 | -8.708%
78 | Cc1cccc(CN2CCn3cc(CNC(=O)CC4CC4)nc3C2)n1 | 3.137%
79 | CN1C[C@@H](C(=O)N2CCOCC2)[C@@]2(CCc3ccccc3C(=O)N2)C1 | 147.9%
80 | Cc1ccc(N2CC[C@H](OCC3CC3)[C@@H]2Cc2cccnc2)nn1.O=C(O)C(F)(F)F | 91.78%
81 | Cc1nc2n(n1)CCN(S(=O)(=O)c1ccc(OC(F)(F)F)cc1)C2 | -10.24%
82 | COCCC(=O)N1CCCC([C@@H]2C[C@H](C(F)F)n3ncnc3N2)C1 (stereo partly specified) | 128.9%
83 | Cn1nc(CNC(=O)CN2C(=O)CCC2=O)cc1C1CC1 | -2.201%
84 | N#Cc1cccc(NC(=O)CCn2nc(-c3cccs3)oc2=O)c1 | 113.1%
85 | CCCC(O)CN1CCC(=O)N(CC)Cc2cc3c(cc21)OCO3 (stereo unspecified) | 85.4%
86 | O=C(CNCC1(O)CCCN(Cc2cccc(F)c2F)C1=O)NC1CC1 (stereo unspecified) | -1.283%
87 | CCN1CCC(NC(=O)CN2CCCCC2Cn2cc(C)cn2)CC1 (stereo unspecified) | 7.683%
88 | NC(=O)c1cncc(Oc2cccc(CN3CCCC3)c2Cl)n1 | 9.192%

Row | SMILES | Percent Effect
89 | CNC(=O)CS(=O)(=O)C1CCN(S(=O)(=O)c2cccc(Cl)c2C)CC1 | -17.28%
90 | CC(NC(=O)Nc1nccs1)C(=O)NC1CCCC1 (stereo unspecified) | 13.07%
91 | Cc1ccc(-c2cn[nH]c2C2CCCN(c3cc(N)ncn3)C2)cc1 (stereo unspecified) | -31.64%
92 | CC(C)NC(=O)C1CN(Cc2cccs2)Cc2ccnn2C1 (stereo unspecified) | -1.449%
93 | Cc1nonc1CC(=O)N1CCC2(CCCN(C3CCOCC3)C2=O)C1 (stereo unspecified) | 111.8%
94 | Cc1ncc(COc2cccc3c2NC(=O)CO3)s1 | -10.58%
95 | CCN(Cc1ccccc1Cl)Cn1nc(C)c2c(C)onc2c1=O | 88.73%
96 | CCOCCCC(=O)NCc1ccnc(N2CCN(C)CC2)c1 | 8.829%
97 | O=C(C1CC1)N1CC2(CCN(CC3CC3)CC2)c2cc(F)ccc21.O=C(O)C(F)(F)F | -39.82%
98 | COC[C@]12COC[C@H]1CN(C(=O)C1CCSCC1)C2 | -5.007%
99 | CCn1ccc(CN(C)C(=O)CSc2nnc(N)s2)n1 | 5.02%
100 | O=c1oc(-c2cccs2)nn1CC(O)c1ccc(F)cc1 (stereo unspecified) | -3.645%
101 | O=C(C1CNCCO1)N1CCCC(c2ccccc2)(c2ccccc2)C1 (stereo unspecified) | -4.785%
102 | Cc1cc(C)n(C2CCCN(C(=O)Cn3ccc(=O)n(C)c3=O)C2)n1 (stereo unspecified) | 5.694%
103 | NC(=O)c1cnc(-c2ccccc2)nc1CCNC(=O)CN1CCCC1 | 124.4%
104 | Cn1nccc1C(=O)N1CCN(C(=O)C2CC2)[C@@H]2CS(=O)(=O)C[C@@H]21 | 14.29%
105 | CCN(C(=O)C1CCC1)C(c1cccnc1)c1ccc2c(c1)CCO2 (stereo unspecified) | -9.854%
106 | CCOc1ccnc(N2CCN(Cc3ncccc3C)CC2)n1 | -12.42%
